# Reference: PubChem BioAssay AID1159580 (chemical genetic matrix, 2015)
# The campaign covered roughly 5,500 compounds. About 2,000 (36%) were called active. About 18% were inconclusive and are not listed. The list shows a part of the results. A number with no mark means an inactive call. Cut-off read from the data, not from the text of the source: active = normalized growth mostly below about 0.91 (no sharp cut-off); inconclusive = no clear call, values can overlap the other calls; inactive = mostly above about 0.92.
# Assay: chemical genetic growth profiling, strain panel (AID 1159580);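 note: tested at 20 µM; growth read once vehicle control cultures reached saturation at 30 °C; 1 = growth at the plate median or of vehicle wells; lower values mean less growth of the strain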
# Details: growth OD
structure (smiles),measurement,setting,value
COc1ccccc1-c1cc(=O)c2c(OC)cccc2o1,normalized growth,"S. cerevisiae deletion strains, locus YBR021W, strain FUR4, active compounds read low",0.99
same,normalized growth,"S. cerevisiae deletion strains, locus YBR229C, strain ROT2, active compounds read low",0.973
same,normalized growth,"S. cerevisiae deletion strains, locus YCL029C, strain bik1, active compounds read low",1
same,normalized growth,"S. cerevisiae deletion strains, locus YDL035C, strain GPR1, active compounds read low",0.953
same,normalized growth,"S. cerevisiae deletion strains, locus YDL074C, strain BRE1, active compounds read low",0.923
same,normalized growth,"S. cerevisiae deletion strains, locus YDL101C, strain DUN1, active compounds read low",0.966
same,normalized growth,"S. cerevisiae deletion strains, locus YDL185W, strain tfp1, active compounds read low",0.987
same,normalized growth,"S. cerevisiae deletion strains, locus YDL192W, strain arf1, active compounds read low",0.892 (active)
same,normalized growth,"S. cerevisiae deletion strains, locus YDR101C, strain arx1, active compounds read low",0.987
same,normalized growth,"S. cerevisiae deletion strains, locus YDR162C, strain NBP2, active compounds read low",0.95
same,normalized growth,"S. cerevisiae deletion strains, locus YDR318W, strain mcm21, active compounds read low",0.935
same,normalized growth,"S. cerevisiae deletion strains, locus YDR388W, active compounds read low",0.985
same,normalized growth,"S. cerevisiae deletion strains, locus YDR502C, strain sam2, active compounds read low",0.944
same,normalized growth,"S. cerevisiae deletion strains, locus YEL061C, strain CIN8, active compounds read low",0.977
same,normalized growth,"S. cerevisiae deletion strains, locus YER110C, active compounds read low",0.977
same,normalized growth,"S. cerevisiae deletion strains, locus YER155C, strain BEM2, active compounds read low",1.01
same,normalized growth,"S. cerevisiae deletion strains, locus YER167W, strain BCK2, active compounds read low",0.996
same,normalized growth,"S. cerevisiae deletion strains, locus YGL078C, strain dbp3, active compounds read low",0.983
same,normalized growth,"S. cerevisiae deletion strains, locus YGL086W, strain mad1, active compounds read low",0.99
same,normalized growth,"S. cerevisiae deletion strains, locus YGL248W, strain PDE1, active compounds read low",0.942
same,normalized growth,"S. cerevisiae deletion strains, locus YGR078C, strain PAC10, active compounds read low",0.938
same,normalized growth,"S. cerevisiae deletion strains, locus YGR135W, strain pre9, active compounds read low",0.915
same,normalized growth,"S. cerevisiae deletion strains, locus YGR252W, strain gcn5, active compounds read low",0.776
same,normalized growth,"S. cerevisiae deletion strains, locus YHR030C, strain SLT2, active compounds read low",0.991
same,normalized growth,"S. cerevisiae deletion strains, locus YHR079C, strain IRE1 (second series), active compounds read low",0.979
same,normalized growth,"S. cerevisiae deletion strains, locus YHR094C, strain hxt1, active compounds read low",0.996
same,normalized growth,"S. cerevisiae deletion strains, locus YHR129C, strain ARP1, active compounds read low",0.967
same,normalized growth,"S. cerevisiae deletion strains, locus YHR200W, strain rpn10, active compounds read low",0.98
same,normalized growth,"S. cerevisiae deletion strains, locus YIL066C, strain RNR3, active compounds read low",0.961
same,normalized growth,"S. cerevisiae deletion strains, locus YIL073C, strain SPO22, active compounds read low",0.931
same,normalized growth,"S. cerevisiae deletion strains, locus YIL125W, strain kgd1, active compounds read low",1.01
same,normalized growth,"S. cerevisiae deletion strains, locus YIR030C, strain dcg1, active compounds read low",0.969
same,normalized growth,"S. cerevisiae deletion strains, locus YJL095W, strain BCK1, active compounds read low",0.773 (active)
same,normalized growth,"S. cerevisiae deletion strains, locus YJL134W, strain LCB3, active compounds read low",0.988
same,normalized growth,"S. cerevisiae deletion strains, locus YJL168C, strain set2, active compounds read low",0.971
same,normalized growth,"S. cerevisiae deletion strains, locus YJL187C, strain SWE1 (second series), active compounds read low",0.954
same,normalized growth,"S. cerevisiae deletion strains, locus YJR043C, strain POL32, active compounds read low",0.999
same,normalized growth,"S. cerevisiae deletion strains, locus YJR075W, strain HOC1, active compounds read low",0.987
same,normalized growth,"S. cerevisiae deletion strains, locus YKL009W, strain mrt4, active compounds read low",0.968
same,normalized growth,"S. cerevisiae deletion strains, locus YKL068W, active compounds read low",0.993
same,normalized growth,"S. cerevisiae deletion strains, locus YKL085W, strain MDH1 (second series), active compounds read low",0.982
same,normalized growth,"S. cerevisiae deletion strains, locus YKL085W, strain MDH1, active compounds read low",0.982
same,normalized growth,"S. cerevisiae deletion strains, locus YKL190W, strain CNB1, active compounds read low",0.972
same,normalized growth,"S. cerevisiae deletion strains, locus YKR001C, strain vps1, active compounds read low",0.916
same,normalized growth,"S. cerevisiae deletion strains, locus YLR039C, strain RIC1, active compounds read low",0.872
same,normalized growth,"S. cerevisiae deletion strains, locus YLR058C, strain SHM2, active compounds read low",0.96
same,normalized growth,"S. cerevisiae deletion strains, locus YLR102C, strain apc9, active compounds read low",0.988
same,normalized growth,"S. cerevisiae deletion strains, locus YLR262C, strain YPT6, active compounds read low",0.815
same,normalized growth,"S. cerevisiae deletion strains, locus YLR268W, strain sec22, active compounds read low",0.98
same,normalized growth,"S. cerevisiae deletion strains, locus YLR330W, strain CHS5, active compounds read low",0.976
same,normalized growth,"S. cerevisiae deletion strains, locus YLR342W, strain FKS1 (second series), active compounds read low",0.894
same,normalized growth,"S. cerevisiae deletion strains, locus YLR371W, strain rom2, active compounds read low",0.979
same,normalized growth,"S. cerevisiae deletion strains, locus YLR418C, strain cdc73, active compounds read low",0.77 (active)
same,normalized growth,"S. cerevisiae deletion strains, locus YML016C, strain PPZ1, active compounds read low",0.983
same,normalized growth,"S. cerevisiae deletion strains, locus YML032C, strain rad52, active compounds read low",0.951
same,normalized growth,"S. cerevisiae deletion strains, locus YML124C, strain tub3, active compounds read low",0.983
same,normalized growth,"S. cerevisiae deletion strains, locus YMR078C, strain ctf18, active compounds read low",0.969
same,normalized growth,"S. cerevisiae deletion strains, locus YMR223W, strain ubp8, active compounds read low",0.916
same,normalized growth,"S. cerevisiae deletion strains, locus YMR263W, strain SAP30, active compounds read low",0.958
same,normalized growth,"S. cerevisiae deletion strains, locus YMR307W, strain GAS1, active compounds read low",0.72
same,normalized growth,"S. cerevisiae deletion strains, locus YNL067W, strain RPL9B, active compounds read low",0.982
same,normalized growth,"S. cerevisiae deletion strains, locus YNL153C, strain GIM3, active compounds read low",0.974
same,normalized growth,"S. cerevisiae deletion strains, locus YNL233W, strain BNI4, active compounds read low",0.922
same,normalized growth,"S. cerevisiae deletion strains, locus YNL250W, strain rad50, active compounds read low",0.999
same,normalized growth,"S. cerevisiae deletion strains, locus YNL271C, strain bni1, active compounds read low",0.969
same,normalized growth,"S. cerevisiae deletion strains, locus YNL298W, strain CLA4, active compounds read low",0.965
same,normalized growth,"S. cerevisiae deletion strains, locus YNL307C, strain MCK1, active compounds read low",0.88 (active)
same,normalized growth,"S. cerevisiae deletion strains, locus YNL322C, strain KRE1, active compounds read low",0.978
same,normalized growth,"S. cerevisiae deletion strains, locus YNR052C, strain pop2, active compounds read low",0.958
same,normalized growth,"S. cerevisiae deletion strains, locus YOL006C, strain TOP1, active compounds read low",0.762
same,normalized growth,"S. cerevisiae deletion strains, locus YOL012C, strain htz1",1.44
same,normalized growth,"S. cerevisiae deletion strains, locus YOL147C, strain pex11, active compounds read low",0.975
same,normalized growth,"S. cerevisiae deletion strains, locus YOR061W, strain CKA2, active compounds read low",0.972
same,normalized growth,"S. cerevisiae deletion strains, locus YOR069W, strain VPS5, active compounds read low",0.982
same,normalized growth,"S. cerevisiae deletion strains, locus YOR136W, strain idh2, active compounds read low",1
same,normalized growth,"S. cerevisiae deletion strains, locus YOR144C, strain elg1, active compounds read low",0.996
same,normalized growth,"S. cerevisiae deletion strains, locus YOR184W, strain ser1, active compounds read low",0.837 (active)
same,normalized growth,"S. cerevisiae deletion strains, locus YOR316C, strain cot1, active compounds read low",0.992
same,normalized growth,"S. cerevisiae deletion strains, locus YPL241C, strain CIN2, active compounds read low",0.974
same,normalized growth,"S. cerevisiae deletion strains, locus YPR119W, strain clb2, active compounds read low",0.982
same,normalized growth,"S. cerevisiae deletion strains, locus YPR141C, strain kar3, active compounds read low",0.987
same,normalized growth,"S. cerevisiae deletion strains, locus YPR163C, strain tif3, active compounds read low",0.964
same,normalized growth,"S. cerevisiae deletion strains, locus YPR167C, strain met16, active compounds read low",0.969
same,normalized growth,"S. cerevisiae deletion strains, strain wtn01, active compounds read low",1
same,normalized growth,"S. cerevisiae strains, strain wild type, active compounds read low",0.975
